# Results from publication PMC5540273 (PLoS ONE, 2017).
# Values joined by “and” are separate entries in the source; they are usually repeats but may differ in a detail not shown here. Identical values can stand only once.
# System: PIK3CB
# 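Note: kd values determined as follow-up on hits from a single-replicate KINOMEscan panel screen.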
row,SMILES,Kd
1,CSc1nn2c(=O)cc(N3CCOCC3)nc2n1Cc1cccc(C(F)(F)F)c1C [GSK2363608],0.48 nM and 0.26 nM
2,Cc1c(Cn2ccn3c(=O)cc(N4CCOCC4)nc23)cccc1C(F)(F)F [GSK2289044],1.5 nM
3,O=c1cc(N2CCOCC2)nc2n(Cc3cccc(Cl)c3Cl)ccn12 [GSK2286295],3.5 nM
4,CS(=O)(=O)c1ccc(-c2c(-c3ncn[nH]3)sc(N3CCOCC3)c2C#N)cc1,77 nM

# System: PIK3CD
row,SMILES,Kd
1,CSc1nn2c(=O)cc(N3CCOCC3)nc2n1Cc1cccc(C(F)(F)F)c1C [GSK2363608],64 nM and 47 nM
2,Cc1c(Cn2ccn3c(=O)cc(N4CCOCC4)nc23)cccc1C(F)(F)F [GSK2289044],170 nM
3,Cc1ccc(C(=O)Nc2ccc(Nc3ccnc4cc(-c5ccccn5)ccc34)cc2O)cc1.Cl [GW440146],> 10000 nM
4,O=c1cc(N2CCOCC2)nc2n(Cc3cccc(Cl)c3Cl)ccn12 [GSK2286295],79 nM

# System: T1, PIK4CB
# T1 construct: gene PI4KB
row,SMILES,Kd [nM]
1,Cl.NC(=O)c1cccc(Nc2nccc(Nc3ccc(Oc4cccc(Cl)c4)c(Cl)c3)n2)c1 [GW659008],> 10000
2,CS(=O)(=O)c1ccc(-c2nc3n(c2-c2ccncc2)CCC3)cc1 [SKF-105942],> 10000
3,Cc1cc(N2Cc3ccccc3C2)nc(Nc2ccc(S(=O)(=O)N3CCOCC3)cc2)n1.Cl [GSK1669917],> 10000

# System: PIKFYVE
row,SMILES,Kd [nM]
1,O=C(Nc1n[nH]c2cc(-c3cccc(F)c3F)ccc12)C1CC1 [SB-733894],> 10000
2,Cc1cccc(-c2nc(Nc3ccc4[nH]ncc4c3)c3ccccc3n2)n1 [GW857175],700
3,COc1ccc2nc(-c3cccc(C)n3)nc(Nc3ccncc3)c2c1 [GSK204919],1200
